These results are taken from PubChem BioAssay (EPA / NIEHS).

Test [1] in a line: ATG_CRE_CIS: Attagene CIS-FACTORIAL HepG2 Assay for human cAMP Responsive Element (CRE) binding protein 3 (AID 2282926). As to conditions: HepG2 CRE cis-reporter, Attagene multiplexed mRNA; actives raise or lower the signal. The gist of the method:
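Readout: fluorescently labelled reporter transcripts resolved by capillary electrophoresis after RT-PCR, taken 24 h post-dosing in transfected HepG2. Endogenous transcription factor activity drives each cis-element reporter; gain or loss of signal fitted relative to DMSO control.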

A short description of test [2]: APR_HepG2_CellCycleArrest_24hr: Apredica 24-hour HepG2 Assay for Cell Cycle Arrest (AID 2282905).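 Further: cell cycle arrest scored as ratio of 2N to 4N nuclear DNA content.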 As to conditions: imaging, actives raise or lower the signal. The gist of the method: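 After 24 h exposure at 0.39–200 uM in 0.5% DMSO, fixed cells received Hoechst 33342 staining. Imaging quantified per-nucleus DNA content; gain or loss fitted against DMSO controls.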

Test [3] in a line: APR_HepG2_NuclearSize_24hr: Apredica 24-hour HepG2 Assay for Nuclear Size (AID 2282907). As to conditions: high-content imaging, actives raise or lower the signal. In a few lines: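 Nuclear size from Hoechst 33342-stained, formaldehyde-fixed HepG2 nuclei imaged by high-content microscopy, after 24 h dosing at ten concentrations from 0.39 to 200 uM in 0.5% DMSO; gain or loss relative to DMSO baseline.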

Test [4] is described as follows: APR_HepG2_CellLoss_24hr: Apredica 24-hour HepG2 Assay for Cell Loss (AID 2282908).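 On AC50: fit in both directions so a hit may be cell loss or gain.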 Particulars: high-content imaging. In a few lines: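 Nuclei stained with Hoechst 33342 after formaldehyde fixation (3.7%) were imaged at 20x to count cells. Exposure lasted 24 hr, at ten concentrations from 0.39 to 200 uM in duplicate, with 0.5% v/v DMSO. Fit bidirectional, relative to DMSO.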

Test [5] can be described thus: APR_HepG2_MicrotubuleCSK_24hr: Apredica 24-hour HepG2 Assay for Microtubule CSK Stabilty (AID 2282909). As to conditions: HepG2 microtubule cytoskeleton imaging, actives raise or lower the signal. The gist of the method:
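Fixed HepG2 cells were stained for alpha-tubulin and imaged after 24 hr exposure to ten concentrations spanning 0.39–200 uM in 0.5% DMSO. Signal change was fitted in both directions relative to DMSO; taxol was the positive control.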

A short description of test [6]: APR_HepG2_MitoticArrest_24hr: Apredica 24-hour HepG2 Assay for Mitotic Arrest (AID 2282910). As to conditions: high-content imaging, actives raise or lower the signal. In a few lines: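 HepG2, 24 hr dosing, 0.39–200 uM, 0.5% DMSO final. Formaldehyde-fixed, Triton-permeabilised, anti-phospho-histone H3 plus Hoechst. ArrayScan imaging at 20x; bidirectional fit vs DMSO baseline.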

A short description of test [7]: APR_HepG2_MitoMembPot_24hr: Apredica 24-hour HepG2 Assay for Mitochondrial Membrane Potential (AID 2282911). Particulars: imaging, actives raise or lower the signal. In a few lines: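 HepG2, 24 hr dosing, 10 concentrations 0.39–200 uM, 0.5% DMSO final. Live-cell MitoTracker Red CMXRos 250 nM 30 min, then 3.7% formaldehyde fix. HCS fluorescence imaging, 20x; bidirectional fit vs DMSO baseline.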

Test [8] is described as follows: APR_HepG2_CellCycleArrest_72hr: Apredica 72-hour HepG2 Assay for Cell Cycle Arrest (AID 2282914). Particulars: high-content imaging, actives raise or lower the signal. In a few lines: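 HepG2, 72 hr exposure, 10-point 0.39–200 uM, duplicate, 0.5% DMSO final. Fix 3.7% formaldehyde 30 min RT, Triton X-100 0.5%, Hoechst 33342 2 ug/mL. ArrayScan 20x, six fields/well; DNA content per nucleus; bidirectional fit vs DMSO.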

The nature of test [9]: APR_HepG2_CellLoss_72hr: Apredica 72-hour HepG2 Assay for Cell Loss (AID 2282915). Particulars: high-content imaging. The gist of the method:
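HepG2 cells exposed 72 h to compound at 0.39–200 uM (10 concentrations, duplicate) in 0.5% DMSO. Fixed with 3.7% formaldehyde and Hoechst 33342-stained. Imaged at 20x; nuclear count gives cell number, fitted bidirectionally versus DMSO.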

A short description of test [10]: APR_HepG2_P-H2AX_72hr: Apredica 72-hour HepG2 Assay for H2AX Phosphorylation (AID 2282916).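 Further: phospho-histone H2A.x immunostain intensity per cell marking DNA damage.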 As to conditions: imaging, actives raise or lower the signal. In a few lines:
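Phospho-histone H2A.x immunofluorescence, multiplexed with Hoechst and c-Jun, quantified by high-content imaging. Compounds applied to HepG2 for 72 h across ten concentrations (0.39–200 uM, 0.5% DMSO), in duplicate; DMSO baseline.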

The nature of test [11]: APR_HepG2_MitoMembPot_72hr: Apredica 72-hour HepG2 Assay for Mitochondrial Membrane Potential (AID 2282917). As to conditions: imaging, actives raise or lower the signal. The gist of the method:
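HepG2 cells dosed 72 hr with compound at 0.39–200 uM in duplicate, 0.5% v/v DMSO final. Mitochondria stained with 250 nM MitoTracker Red CMXRos for 30 min before formaldehyde fixation, imaged by high-content fluorescence; bidirectional fit versus DMSO.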

A short description of test [12]: APR_HepG2_MitoticArrest_72hr: Apredica 72-hour HepG2 Assay for Mitotic Arrest (AID 2282918). Particulars: high-content imaging, actives raise or lower the signal. In a few lines:
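HepG2, 72 hr exposure, 0.39–200 uM in duplicate, 0.5% v/v DMSO final. Formaldehyde-fixed, Triton-permeabilized, anti-phospho-histone H3/FITC plus Hoechst. ArrayScan imaging at 20x; curves fit bidirectionally against DMSO baseline.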

Test [13] can be described thus: APR_HepG2_MicrotubuleCSK_72hr: Apredica 72-hour HepG2 Assay for Microtubule CSK Stabilty (AID 2282919). As to conditions: HepG2 microtubule cytoskeleton, high-content imaging, actives raise or lower the signal. The gist of the method:
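HepG2, 72 hr cmpd exposure, 0.39–200 uM (10 pts, duplicate), 0.5% DMSO. 3.7% formaldehyde fix, 0.5% Triton perm, anti-alpha-tubulin/Cy5 plus Hoechst. HCS fluorescence intensity; bidirectional fit vs DMSO baseline; taxol as positive control.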

Test [14] is described as follows: APR_HepG2_P-H2AX_24hr: Apredica 24-hour HepG2 Assay for H2AX Phosphorylation (AID 2282920). As to conditions: high-content imaging, actives raise or lower the signal. The gist of the method: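 HCS fluorescence imaging of phospho-H2A.x immunostain (with Hoechst 33342 nuclear counterstain) in HepG2 after 24 hr compound exposure; 10 concentrations, 0.39–200 uM, duplicate wells, 0.5% v/v DMSO. Gain or loss of signal fitted relative to DMSO baseline.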

Test [15] can be described thus: APR_HepG2_StressKinase_72hr: Apredica 72-hour HepG2 Assay for Stress Kinase (AID 2282921). Particulars: HepG2 stress kinase (phospho-c-Jun) imaging, actives raise or lower the signal. The gist of the method: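 Stress kinase signal is phospho-c-Jun immunofluorescence (1:500 primary, Cy3 secondary) in fixed, permeabilized human HepG2 cells imaged at 20x. Exposure lasted 72 hr over ten concentrations from 0.39 to 200 uM, 0.5% DMSO, in duplicate. Bidirectional fit versus DMSO.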

Test [16] is described as follows: APR_HepG2_StressKinase_24hr: Apredica 24-hour HepG2 Assay for Stress Kinase (AID 2282922). As to conditions: HepG2 stress kinase (phospho-c-Jun) imaging, actives raise or lower the signal. The gist of the method:
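Read-out: phospho-c-Jun immunofluorescence (Cy3 secondary) quantified by high-content imaging at 20x, nuclei defined by Hoechst 33342. Human HepG2 liver cells dosed 24 hr, 0.39–200 uM, DMSO 0.5% v/v; gain or loss of signal fitted relative to DMSO.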

Test [17] can be described thus: APR_HepG2_MitoMass_72hr: Apredica 72-hour HepG2 Assay for Mitochondrial Mass (AID 2282924).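 Further: MitoTracker Red CMXRos stain intensity per cell imaged as mitochondrial mass.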 Particulars: high-content imaging, actives raise or lower the signal. The gist of the method: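 Read-out: MitoTracker Red fluorescence intensity from automated imaging (20x, six fields per well) in human HepG2 liver cells. Dosing ran 72 hr, 0.39–200 uM, 0.5% DMSO; bidirectional curve fitting versus DMSO baseline.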

Test [18] is described as follows: APR_HepG2_NuclearSize_72hr: Apredica 72-hour HepG2 Assay for Nuclear Size (AID 2282925). Particulars: high-content imaging, actives raise or lower the signal. The gist of the method:
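Read-out: nuclear diameter from Hoechst 33342 images (ArrayScan, 20x, six fields/well), via cell-cycle image analysis. HepG2 were dosed 0.39–200 uM for 72 hr in 0.5% DMSO. Bidirectional fit relative to DMSO.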

The nature of test [19]: APR_HepG2_p53Act_24hr: Apredica 24-hour HepG2 Assay for p53 Activation (AID 2282913).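 Further: p53 protein immunofluorescence averaged per cell in HepG2 with Hoechst nuclei.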 As to conditions: high-content imaging, actives raise or lower the signal. In a few lines: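 Read-out: Cy5 immunofluorescence for p53 in fixed, permeabilized HepG2, imaged by HCS with Hoechst-defined nuclei. Dosing was 24 hr at 0.39–200 uM in 0.5% DMSO. Curves were fitted bidirectionally relative to DMSO.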

The nature of test [20]: APR_HepG2_p53Act_72hr: Apredica 72-hour HepG2 Assay for p53 Activation (AID 2282923).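 Further: average cellular p53 protein immunofluorescence intensity in HepG2 cells.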 Particulars: high-content imaging, actives raise or lower the signal. In a few lines: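 After 72 h with compound (ten points, 0.39 to 200 uM, final DMSO 0.5% v/v), fixed HepG2 cells were labelled with sheep anti-p53 and Hoechst 33342 and imaged; gain or loss versus DMSO scored.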

Activity calls are given as the source filed them. How the source made its calls: active means hit-call score of the fitted dose curve at least 0.9, where 1 is the maximum; inactive means score below 0.9.

Consider `Oc1cc2ccccc2cc1O`, for which the molecule was called inactive in test [1].
Same read-out and setting: under `O=C(NCc1ncc(C(F)(F)F)cc1Cl)c1c(Cl)cccc1Cl` stands “inactive”.
`N=C(N)c1ccc(OCCCCCOc2ccc(C(=N)N)cc2)cc1`: the call in test [2], in test [3], in [7], in test [11], in [13] and in test [15] was inactive. In addition, the call in test [16] and in [1] was inactive. For the same molecule, the AC50 in [4] was 9.33 µM (active); in [5], 32.6 µM (active); in test [6] it was 30 µM (active); in [8], 4.81 µM (active); in test [9], 24.2 µM (active); in test [10] it was 25.1 µM (active). For the same molecule, the concentration at half-maximal activity (AC50) in test [12] was 21.6 µM (active); in [14] it was 39.7 µM (active); in test [17], 11.3 µM (active); in test [18], 45.5 µM (active).
On to `CS(=O)(=O)c1ccc([C@@H](CC2CCCC2)C(=O)Nc2cnccn2)cc1Cl`, for which the outcome in test [4], in test [6], in test [7], in test [19], in [9] and in test [10] was inactive. For the same molecule, the molecule was classed as inactive in test [11], in [12], in test [14], in test [15], in [16] and in [20]. Besides, in test [17], the call was inactive.
Take `CC[N+](CC)(CC)Cc1ccccc1`: the molecule was classed as inactive in test [1].
Consider `CCCCCCCCCCCC`, for which, in test [1], the result was inactive.
On the same count and under the same terms, under `CCCCCCc1ccc(N)cc1` stands “inactive”.
On to `CN(C)CCOC(c1ccccc1)c1ccccc1`, for which the outcome in [4], in test [6], in test [7], in test [11], in test [14] and in test [15] was inactive. The molecule was called inactive in test [16], in [17] and in test [1]. Moreover, the results for the AC50 in test [9], in test [10] and in test [12] were 90.8 µM (active), 114 µM (active) and 111 µM (active), respectively.
With `O=C(c1cc(O)c(O)c(O)c1)c1ccc(O)c(O)c1O`, the molecule was called inactive in test [1].
Same read-out and setting: the result for `CC(C)c1c(C(=O)Nc2ccccc2)c(-c2ccccc2)c(-c2ccc(F)cc2)n1CC[C@@H](O)C[C@@H](O)CC(=O)O` reads “inactive”.
Take `CN(Cc1cnc2nc(N)nc(N)c2n1)c1ccc(C(=O)N[C@@H](CCC(=O)O)C(=O)O)cc1`: the molecule was called inactive in test [2], in [3], in test [4], in test [5], in test [6] and in [7]. Moreover, the molecule was classed as inactive in test [8], in test [9], in test [12], in [13], in [14] and in test [15]. In addition, the molecule was classed as inactive in test [16], in test [17], in test [18] and in test [1]. Moreover, the AC50 in test [10] is 0.0391 µM (active); in test [11] it was 19.8 µM (active).
In the case of `CCCCC=O`, the molecule was classed as inactive in test [2], in [3], in test [4], in [5], in test [6] and in [7]. For the same molecule, the molecule was classed as inactive in test [8], in test [9], in test [10], in test [11], in test [12] and in test [13]. Also, the molecule was called inactive in test [14], in [15], in [16], in test [17], in [18] and in [1].
Consider `COc1ccccc1NC(=O)c1cc2ccccc2cc1O`, for which, in test [1], the AC50 is 31.6 µM (active).

The AC50 is the concentration at which the activity in the assay is half-maximal.
